Experimental data published in PubChem BioAssay (Tox21).
Inconclusive results are not listed. Activity calls are given as the source filed them. Unless noted, calls come from the whole dose curve.

Legend:
[1] = Nuclear factor erythroid 2-related factor 2/antioxidant responsive element (Nrf2/ARE) small molecule agonists: qHTS cell viability counter screen in human keratinocytes (AID 1919968; active = well fitted curve in the direction sought with a large enough effect in the repeat runs; an effect the other way counts as inactive or inconclusive; note: nearly all actives have a fitted effect of over 55% in size; note: potency is the fitted concentration of half-maximal effect)
Outline: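 KeratinoSens cells (HaCaT keratinocytes stably carrying an ARE-luciferase reporter) were seeded at 1,500 cells/well and rested 5 h at 37 C/5% CO2. They were then exposed to compounds in DMSO for 23 h. Viability was read by CellTiter-Fluor fluorescence after 1 h.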

[2] = Nuclear factor erythroid 2-related factor 2/antioxidant responsive element (Nrf2/ARE) small molecule agonists: luciferase reporter gene qHTS assay in human keratinocytes (AID 1919969); note: nearly all actives have a fitted effect of over 35% in size
[3] = target: Gonadotropin-releasing hormone receptor (Homo sapiens) (UniProt P30968); assay: Human gonadotropin-releasing hormone receptor (GnRHR) small molecule agonists, calcium flux assay in GnRHR-HEK293 cells (AID 1920063); note: nearly all actives have a fitted effect of over 35% in size; note: potency is the fitted concentration of half-maximal effect
Outline: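 HEK293 cells stably expressing human GnRHR were plated 18 h at 37 °C, loaded with calcium dye 1 h at 37 °C, then given compound in agonist mode; fluorescence (Ex/Em 480/540) read kinetically for 3 min at 1 s intervals.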

[4] = G protein-coupled receptor (GPCR) small molecule agonists, calcium flux assay: HEK293 wild type cell line counter screen (AID 1920065)
Outline: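 Cells were plated and cultured 18 h at 37 C/5% CO2, then loaded with calcium dye for 1 h at 37 C. Compounds in DMSO were pin-transferred in agonist mode, and fluorescence (Ex/Em 480/540) was read kinetically for 3 min at 1 s intervals.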

[5] = p53 small molecule agonists, cell-based qHTS assay with rat liver microsomes (AID 1963578)
Outline: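 Compound in DMSO added to p53RE-bla cells 5 h post-plating; rat microsomes/NADPH 0.5 mg/mL final; 16 h, 37 C; LiveBLAzer 2 h RT.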

[6] = p53 small molecule agonists, cell-based qHTS assay with rat liver microsomes: qHTS cell viability counter screen (AID 1963580); note: nearly all actives have a fitted effect of over 45% in size
Outline: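 Intracellular ATP, by CellTiter-Glo luminescence, defines viability. HCT-116 p53RE-bla cells, 4,000 per well, were compound-treated in the presence of rat liver microsomes and NADPH for 16 h at 37 C.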

[7] = p53 small molecule agonists, cell-based qHTS assay: qHTS cell viability counter screen (AID 1963581); note: nearly all actives have a fitted effect of over 45% in size
Outline: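 p53RE-bla HCT-116 cells were exposed to compounds for 16 h at 37 C; after the beta-lactamase FRET read in the same wells, CellTiter-Glo was added and luminescence (intracellular ATP) read after 30 min at room temperature.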

[8] = p53 small molecule agonists, cell-based qHTS assay (AID 1963582; active = well fitted activation curve with a large enough effect in the signal ratio in the repeat runs, not every such curve was filed as active; the % refers to the signal ratio)
Outline: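 p53RE-bla beta-lactamase reporter cells rested 5 h at 37 C/5% CO2, then received compounds in DMSO by pin transfer and were incubated 16 h at 37 C. LiveBLAzer B/G FRET substrate was loaded for 2 h at room temperature before fluorescence reading.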

[9] = target: D(2) dopamine receptor (Homo sapiens) (UniProt P14416); assay: Dopamine D2 receptor (DRD2) small molecule antagonists, cell-based qHTS assay (AID 1963595; active = well fitted inhibition curve with a large enough effect in the signal ratio in the repeat runs, with a control signal flat; the % refers to the signal ratio; note: potency is the fitted concentration of half-maximal effect)
Outline: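 Human DRD2 antagonist qHTS measuring cAMP by HTRF. The cells are exposed to compound for 10 min, then to NKH477 (200 nM) and quinpirole (12 nM) for 30 min at RT, with Ro20-1724 (0.1 mM) present throughout.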

[10] = target: KiSS-1 receptor (Homo sapiens) (UniProt Q969F8); assay: Human kisspeptin (KISS1R) small molecule agonists, calcium flux assay in KISS1R-HEK293 cells (AID 1920064; active = well fitted curve in the direction sought with a large enough effect in the repeat runs; an effect the other way counts as inactive or inconclusive)
Outline: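 HEK293 cells stably expressing human KISS1R were plated 18 h at 37 °C, loaded with calcium dye for 1 h at 37 °C, then given compound by pin tool. Fluorescence (Ex/Em 480/540) was read kinetically for 3 min.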

[11] = p53 small molecule agonists, cell-based qHTS assay with human liver microsomes: qHTS cell viability counter screen (AID 1963579); note: nearly all actives have a fitted effect of over 45% in size
Outline: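 HLM-supplemented (0.5 mg/mL final) and NADPH-supplemented (0.5 mg/mL final) p53RE-bla cultures, 4,000 cells per well, were dosed with compounds in DMSO for 16 h at 37 C; luminescent ATP detection (CellTiter-Glo, 30 min, room temperature) quantified surviving cells.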

[12] = target: 5-hydroxytryptamine receptor 2A (Homo sapiens) (UniProt P28223); assay: 5-hydroxytryptamine receptor 2A (HTR2A) small molecule agonists, cell-based qHTS assay (AID 1963587); note: nearly all actives have a fitted effect of over 30% in size
Outline: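 Kinetic calcium-flux fluorescence (2 min, 1 sec intervals) after compound addition in agonist mode. HTR2A-CHO cells were cultured 18 h, then dye-loaded 1 h at 37 C.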

[13] = target: Muscarinic acetylcholine receptor M1 (Homo sapiens) (UniProt P11229); assay: Cholinergic receptor muscarinic 1 (CHRM1) small molecule antagonists, cell-based qHTS assay (AID 1963588); note: nearly all actives have a fitted effect of over 40% in size; note: potency is the fitted concentration of half-maximal effect
Outline: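 CHRM1-CHO calcium-flux assay, antagonist mode. Cells were seeded 18 h, dye-loaded 1 h at 37 C and given compound for 5 min at RT, then acetylcholine was added at 50nM. FDSS fluorescence was read 3 min; 15 concentrations, three runs.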

[14] = target: Muscarinic acetylcholine receptor M1 (Homo sapiens) (UniProt P11229); assay: Cholinergic receptor muscarinic 1 (CHRM1) small molecule agonists, cell-based qHTS assay (AID 1963589); note: nearly all actives have a fitted effect of over 35% in size; note: potency is the fitted concentration of half-maximal effect
Outline: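 CHO cells stably expressing human CHRM1, seeded 18 h at 37 C/5% CO2, dye-loaded 1 h at 37 C, then given compound in agonist mode; intracellular calcium fluorescence read kinetically at 1 s intervals. Fifteen concentrations, three independent runs.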

[15] = cAMP Responsive Elements (CRE) small molecule agonists, cell-based qHTS assay (AID 1963590)
Outline: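 CRE-bla HEK 293T cells in DMEM with 10% dialyzed FBS, NEAA, pyruvate and 25 mM HEPES were plated 18 h at 37 C/5% CO2, then exposed to compounds in DMSO for 3 h before LiveBLAzer B/G FRET substrate addition.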

[16] = cAMP Responsive Elements (CRE) small molecule antagonists, cell-based qHTS assay (AID 1963591; active = well fitted inhibition curve with a large enough effect in the signal ratio in the repeat runs, not every such curve was filed as active; the % refers to the signal ratio)
Outline: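 CRE-bla HEK293T cells were plated 18 h at 37 °C/5% CO2, pinned with compound in DMSO, then stimulated with NKH477 at 0.25 uM final for 3 h. LiveBLAzer B/G FRET substrate was added and plates incubated 2 h at room temperature.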

[17] = target: 5-hydroxytryptamine receptor 2A (Homo sapiens) (UniProt P28223); assay: 5-hydroxytryptamine receptor 2A (HTR2A) small molecule antagonists, cell-based qHTS assay (AID 1963586); note: nearly all actives have a fitted effect of over 45% in size; note: potency is the fitted concentration of half-maximal effect
Outline: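 Antagonist-mode intracellular calcium assay: DOI (4 nM) added after 5 min compound pre-incubation at room temperature to dye-loaded HTR2A-CHO cells. Fluorescence followed for 3 min, sampled every second.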

[18] = target: D(2) dopamine receptor (Homo sapiens) (UniProt P14416); assay: Dopamine D2 receptor (DRD2) small molecule agonists, cell-based qHTS assay (AID 1963594); note: nearly all actives have a fitted effect of over 35% in size
Outline: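 cAMP accumulation in DRD2-HEK293 cells measured by HTRF after 1 h detection; compounds added 10 min before NKH477 (200nM […]) forskolin-analogue stimulation, 30 min at room temperature, with Ro20-1724 present at 0.1 mM final.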

[19] = target: Beta-2 adrenergic receptor (Homo sapiens) (UniProt P07550); assay: Adrenergic beta2 receptor (ADRB2) small molecule antagonists, cell-based qHTS assay (AID 1963592); note: series mostly up to about 92 µM; nearly all actives have a fitted effect of over 50% in size
Outline: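 Cells (CHO, stable ADRB2 overexpression) incubated 18-20hr at 37C; compounds added from DMSO; agonist mix (1nM isoproterenol, 100uM IBMX, 25uM Ro-20-1724) added; 0.5hr RT; d2-cAMP and anti-cAMP-cryptate added; 1hr RT; 665/615 nm read.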

[20] = target: Beta-2 adrenergic receptor (Homo sapiens) (UniProt P07550); assay: Adrenergic beta2 receptor (ADRB2) small molecule agonists, cell-based qHTS assay (AID 1963593);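 note: CHO cells stably overexpressing human ADRB2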
Outline: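 CHO cells stably over-expressing ADRB2 were plated overnight at 37C, then dosed with compounds plus a stimulation mix containing 100uM IBMX and 25uM Ro-20-1724 for 0.5hr at room temperature. cAMP was measured by HTRF competition, 1hr.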

Measured: Potency

Sequence of D(2) dopamine receptor (Homo sapiens) (P14416 whole entry, looked up): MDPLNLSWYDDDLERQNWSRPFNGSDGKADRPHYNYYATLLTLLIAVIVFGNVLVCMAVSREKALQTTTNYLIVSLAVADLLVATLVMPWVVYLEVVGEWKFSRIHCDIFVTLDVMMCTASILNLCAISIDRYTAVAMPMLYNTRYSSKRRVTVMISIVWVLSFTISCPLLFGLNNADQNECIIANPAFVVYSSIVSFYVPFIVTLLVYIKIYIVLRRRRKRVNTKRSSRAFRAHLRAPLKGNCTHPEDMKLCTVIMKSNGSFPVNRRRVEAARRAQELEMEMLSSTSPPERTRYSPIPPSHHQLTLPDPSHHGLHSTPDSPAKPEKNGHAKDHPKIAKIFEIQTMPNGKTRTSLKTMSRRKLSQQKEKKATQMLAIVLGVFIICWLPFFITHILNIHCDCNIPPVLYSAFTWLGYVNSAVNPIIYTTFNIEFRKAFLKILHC
Sequence of Gonadotropin-releasing hormone receptor (Homo sapiens) (P30968 whole entry, looked up): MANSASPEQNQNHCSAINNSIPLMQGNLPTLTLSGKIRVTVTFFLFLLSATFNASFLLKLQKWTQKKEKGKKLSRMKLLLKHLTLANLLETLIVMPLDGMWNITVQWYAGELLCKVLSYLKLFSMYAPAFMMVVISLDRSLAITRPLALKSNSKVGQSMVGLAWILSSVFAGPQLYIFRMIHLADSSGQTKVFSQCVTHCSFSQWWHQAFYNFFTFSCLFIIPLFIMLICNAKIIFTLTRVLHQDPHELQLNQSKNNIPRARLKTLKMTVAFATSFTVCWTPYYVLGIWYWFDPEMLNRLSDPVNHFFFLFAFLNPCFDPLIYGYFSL
Sequence of 5-hydroxytryptamine receptor 2A (Homo sapiens) (P28223 whole entry, looked up): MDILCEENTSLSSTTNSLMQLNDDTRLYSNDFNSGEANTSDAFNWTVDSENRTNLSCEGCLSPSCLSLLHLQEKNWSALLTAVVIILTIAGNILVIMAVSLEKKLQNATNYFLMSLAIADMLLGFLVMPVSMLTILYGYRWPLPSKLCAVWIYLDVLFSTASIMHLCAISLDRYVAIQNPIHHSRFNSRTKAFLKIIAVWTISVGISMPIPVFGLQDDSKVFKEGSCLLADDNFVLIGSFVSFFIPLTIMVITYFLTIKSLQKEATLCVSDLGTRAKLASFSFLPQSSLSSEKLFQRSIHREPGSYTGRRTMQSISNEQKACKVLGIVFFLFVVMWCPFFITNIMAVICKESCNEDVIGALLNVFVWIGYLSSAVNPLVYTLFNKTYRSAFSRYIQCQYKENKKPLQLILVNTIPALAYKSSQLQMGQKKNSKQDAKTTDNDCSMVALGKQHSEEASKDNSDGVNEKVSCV
Sequence of KiSS-1 receptor (Homo sapiens) (Q969F8 whole entry, looked up): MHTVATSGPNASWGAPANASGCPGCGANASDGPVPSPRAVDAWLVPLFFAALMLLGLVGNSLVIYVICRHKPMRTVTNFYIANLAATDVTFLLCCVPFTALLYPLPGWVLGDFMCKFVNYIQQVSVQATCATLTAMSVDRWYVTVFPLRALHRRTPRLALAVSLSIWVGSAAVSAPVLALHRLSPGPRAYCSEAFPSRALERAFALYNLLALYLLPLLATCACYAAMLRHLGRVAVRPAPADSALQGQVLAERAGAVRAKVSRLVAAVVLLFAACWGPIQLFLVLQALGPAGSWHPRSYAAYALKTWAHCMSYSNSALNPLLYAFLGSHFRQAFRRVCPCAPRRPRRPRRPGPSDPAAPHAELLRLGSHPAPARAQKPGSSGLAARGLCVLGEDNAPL
Sequence of Muscarinic acetylcholine receptor M1 (Homo sapiens) (P11229 whole entry, looked up): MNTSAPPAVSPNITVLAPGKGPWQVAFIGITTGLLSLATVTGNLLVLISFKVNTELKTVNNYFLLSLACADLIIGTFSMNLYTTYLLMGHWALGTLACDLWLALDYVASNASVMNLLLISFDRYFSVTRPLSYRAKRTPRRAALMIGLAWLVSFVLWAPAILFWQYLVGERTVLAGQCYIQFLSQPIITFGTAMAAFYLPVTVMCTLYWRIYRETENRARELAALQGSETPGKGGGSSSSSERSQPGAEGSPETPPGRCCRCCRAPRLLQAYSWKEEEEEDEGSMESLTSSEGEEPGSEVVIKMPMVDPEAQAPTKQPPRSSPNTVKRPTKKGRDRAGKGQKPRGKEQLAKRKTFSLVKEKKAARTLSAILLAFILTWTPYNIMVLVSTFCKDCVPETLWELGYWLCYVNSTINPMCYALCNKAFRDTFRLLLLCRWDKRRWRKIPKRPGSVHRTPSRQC
Sequence of Beta-2 adrenergic receptor (Homo sapiens) (P07550 whole entry, looked up): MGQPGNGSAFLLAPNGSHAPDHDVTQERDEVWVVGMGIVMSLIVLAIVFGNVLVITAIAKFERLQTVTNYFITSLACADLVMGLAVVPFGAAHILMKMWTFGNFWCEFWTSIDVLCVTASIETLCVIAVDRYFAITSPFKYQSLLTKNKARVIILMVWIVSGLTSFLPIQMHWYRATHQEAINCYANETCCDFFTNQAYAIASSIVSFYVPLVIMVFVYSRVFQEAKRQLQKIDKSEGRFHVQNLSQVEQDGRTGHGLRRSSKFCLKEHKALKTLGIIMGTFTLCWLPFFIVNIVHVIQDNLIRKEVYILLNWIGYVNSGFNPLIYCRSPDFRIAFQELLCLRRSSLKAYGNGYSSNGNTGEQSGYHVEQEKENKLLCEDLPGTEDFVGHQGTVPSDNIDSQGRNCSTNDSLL

CNCC(O)c1ccc(O)c(O)c1 (stereo not drawn)
active: [3] 42.5 nM | [9] 5310 nM
inactive: [1] | [2] | [4] | [5] | [6] | [7] | [8]

CC1(C)SC(C)(C)SC(C)(C)S1
not listed: [4] | [5] | [8] | [17] | [18] | [19] | [20]
inactive: all other assays above

CC(=O)OC(C)C[N+](C)(C)C (stereo not drawn)
active: [3] 1070 nM | [14] 151 nM
not listed: [10] | [13] | [19] | [20]
inactive: all other assays above

CCC/C=C(\C=O)CC
not listed: [4] | [5] | [6] | [8] | [9]
inactive: all other assays above

O=C1NC2CCCCN2C12CCN(CCCN1c3ccccc3CCc3ccc(Cl)cc31)CC2 (stereo not drawn)
active: [1] 29800 nM | [17] 36.5 nM | [13] 1300 nM | [9] 335 nM
inactive: [2] | [3] | [10] | [11] | [6] | [12] | [14] | [20] | [18]

C=COCCOCCOC=C
not listed: [10] | [12] | [19]
inactive: all other assays above
